High-throughput results: PubChem, The Scripps Research Institute Molecular Screening Center
In the library only some 0.9% were active in any assay of this set; here they are far more common.
PPARg SRC1 recr – PPARgamma-driven SRC-1 recruitment agonism; activation, % at 8 µM; P37231; PPARgamma-SRC-1 coactivator recruitment biochemical assay; actives 0.41% (n = 200,000); AID 631; in the data active = activation above about 19%;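 note: 0% = DMSO and 100% = reference agonist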
Target sequence (P37231 whole entry, looked up): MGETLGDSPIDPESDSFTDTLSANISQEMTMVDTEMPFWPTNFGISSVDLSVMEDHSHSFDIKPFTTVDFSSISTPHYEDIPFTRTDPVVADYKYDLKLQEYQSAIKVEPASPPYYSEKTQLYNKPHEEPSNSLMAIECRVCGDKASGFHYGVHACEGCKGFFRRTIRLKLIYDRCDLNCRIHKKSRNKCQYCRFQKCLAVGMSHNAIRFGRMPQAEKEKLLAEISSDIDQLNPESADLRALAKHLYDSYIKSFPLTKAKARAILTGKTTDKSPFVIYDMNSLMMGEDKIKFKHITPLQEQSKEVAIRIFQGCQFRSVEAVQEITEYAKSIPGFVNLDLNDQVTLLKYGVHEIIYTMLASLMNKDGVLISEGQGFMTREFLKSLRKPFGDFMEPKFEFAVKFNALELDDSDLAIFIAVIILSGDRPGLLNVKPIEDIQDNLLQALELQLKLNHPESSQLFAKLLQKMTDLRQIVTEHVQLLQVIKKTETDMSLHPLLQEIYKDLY
PPARg SRC3 recr – promotes SRC-3 coactivator recruitment by human PPARgamma. biochemical PPARgamma/SRC-3 coactivator recruitment assay. activation, % at 8 µM. actives 0.26% (n = 200,000). AID 731; in the data active = activation above about 23%;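 note: 0% = DMSO and 100% = reference agonist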
SRC1 TRFRET art – TR-FRET artefact, counter-screen to PPARgamma/SRC-1 agonist assay. TR-FRET detection artefact counter-screen, emission ratio; stronger effect = higher value. TR-FRET ratio at 8 µM. actives 0.34% (n = 99,000); in the data active = TR-FRET ratio above about 2300
SRC3 TRFRET art – TR-FRET artefact, counter-screen to PPARgamma/SRC-3 agonist assay | TR-FRET ratio at 8 µM | PPARgamma/SRC-3 format; stronger effect = higher value | actives 0.39% (n = 99,000) | AID 1048
PPARg SRC-2 ag – PPARgamma-driven SRC-2 recruitment agonism; P37231; PPARgamma LBD-SRC-2 recruitment, biochemical; activation, % at 8 µM; actives 0.34% (n = 200,000); in the data active = activation above about 22%;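 note: 0% = vehicle and 100% = reference agonist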
TR-FRET SRC-2 ct – TR-FRET artefact, counter-screen to PPARgamma/SRC-2 agonist assay; stronger effect = higher value; TR-FRET ratio at 8 µM; actives 0.4% (n = 200,000); AID 1049
* hit, by the source's call; nt = no result given. Cut-off read from the data, not from the text of the source, unless noted: active = TR-FRET ratio above about 2000; inactive = the rest.

SMILES	PPARg SRC1 recr	PPARg SRC3 recr	SRC1 TRFRET art	SRC3 TRFRET art	PPARg SRC-2 ag	TR-FRET SRC-2 ct
COc1ccccc1Cn1c(=O)c2ccccc2n2c(SCc3csc(C)n3)nnc12	-1.6	-1.3	1673	1479	1.9	1535
O=C(O)CSc1nc(-c2ccccc2)nc2c1oc1ccccc12	8.2	11.6	nt	nt	3.2	1647
CC(C)(CO)NCC(=O)Nc1cc(C(F)(F)F)cc(NC(=O)CNC(C)(C)CO)c1Cl	-1.1	0.1	1993	1648	9.0	1519
CSC1=NC2(CC(c3ccccc3)Oc3cc(O)ccc32)CC(C)(C)N1 (stereo not given)	3.9	28.6*	nt	nt	11.8	1633
Nc1nc(N2CCOCC2)cc(=O)[nH]1	4.2	-4.6	nt	nt	-2.0	1431
CCn1cc(C(=S)N2CCC(C(N)=O)CC2)c2ccccc21	-4.8	5.1	1785	1436	9.6	1621
O=C(Cc1sc(-c2ccccc2Cl)nc1-c1ccccc1)Nc1ccccc1	75.3*	0.9	nt	nt	5.5	1609
O=c1c2c(-c3cccs3)csc2ncn1-c1ccc(Br)cc1	3.5	3.5	nt	nt	17.1	1896
O=C(CSc1nc2cccnc2n1Cc1ccccc1)NCc1ccco1	34.3*	-1.1	nt	nt	6.8	1407
CCN(CC)S(=O)(=O)c1ccc(N2CCOCC2)c(NC(=O)C23CC4CC(CC(Cl)(C4)C2)C3)c1	5.4	-1.1	1794	1657	-0.8	1581
O=C(CSc1nc2cc(Cl)ccc2s1)c1cc2ccccc2o1	2.9	1.4	nt	nt	8.0	2199*
O=C(NC1CCCCC1)C(c1ccc(Cl)cc1)N(C(=O)c1ccccn1)c1cccnc1 (stereo not given)	2.6	-2.2	1958	1551	6.8	1638
CN1/C(=C\C(=S)Nc2ccccc2)C(C)(C)c2ccccc21	7.9	2.0	1780	1715	-1.4	1974*
CC(=O)C1=C(C)NC(SCC(=O)c2ccc(-c3ccccc3)cc2)=C(C#N)C1c1cccnc1 (stereo not given)	6.5	2.5	nt	nt	12.6	2094*
N/C(=N\OC(=O)COc1ccc2ccccc2c1Br)c1cccnc1	3.8	6.9	2331*	1766	14.3	1797
COc1ccc(CNc2nc(SCc3cc(=O)n4cc(Cl)ccc4n3)nc3ccccc23)cc1	-1.6	0.3	1746	1641	2.8	1536
COc1cccc(/C=C/C(=O)NCc2cn3cc(Cl)ccc3n2)c1OC	8.5	1.4	1862	1510	5.4	1580
O=C(O)c1ncn(Cc2ccc(Br)cc2)c1C(=O)O	-2.4	4.2	1888	1483	12.4	1695
COc1ccc(CC(=O)NCc2nnc(SCC(=O)Nc3cccc(F)c3)n2C)cc1	2.8	-1.6	1764	1574	38.2*	1397
COc1cccc(C2C(C(=O)c3cc4ccccc4o3)=C(O)C(=O)N2CCN(C)C)c1OC (stereo not given)	18.3	28.0*	nt	nt	20.5	1961
COc1ccc(-c2cn3c(C)c(C(=O)Nc4ccncc4)sc3n2)cc1	1.0	-14.7	nt	nt	1.1	1516
COc1ccc(OC)c(/C=N\NC(=O)CC(=O)NCCc2ccccc2)c1	6.6	4.3	2318*	1704	9.5	1584
CCN1C(=O)/C(=C/c2ccc(C)o2)N(C)C1=S	3.0	-1.4	1452	1591	-2.1	1570
Cc1cc(SCC(=O)c2cccs2)nc2ccccc12	10.0	-0.7	1980	1603	3.2	1615
CCN(CC)c1ccc(C=Nc2cc(C)ccc2C)c(O)c1	20.9*	2.9	2287	1646	8.4	1541
SMILES	PPARg SRC1 recr	PPARg SRC3 recr	SRC1 TRFRET art	SRC3 TRFRET art	PPARg SRC-2 ag	TR-FRET SRC-2 ct
Cc1cccc(NC(=O)C2CCN(S(=O)(=O)c3c(C)[nH]c(=O)[nH]c3=O)CC2)c1	5.6	3.5	1982	1709	5.5	1997*
Cc1ccsc1/C=C1\SC(N)=NC1=O	5.7	5.7	nt	nt	10.9	1449
Clc1ccc(Cl)c2sc(N3CCCC3)nc12	2.3	-3.0	nt	nt	-5.9	1469
CC(=O)Nc1ccc(C(=O)Nc2ccc(S(=O)(=O)N3CCCC3)cc2)cc1	8.7	4.8	2097	1576	9.6	1618
CC1(c2ccc(OC(F)F)cc2)NC(=O)N(/N=C/c2c(O)ccc3ccccc23)C1=O (stereo not given)	7.9	5.2	1975	1686	0.6	1597
Cc1ccc2nc(SCC(=O)NCc3cccs3)c(C#N)cc2c1	41.6*	-5.9	nt	nt	0.9	1428
CN(C)S(=O)(=O)c1ccc(Cl)c(NC(=O)CSc2nnnn2-c2ccc(O)cc2)c1	6.7	1.5	2160	1580	-3.4	2002*
O=C(Nc1ccc(F)cc1F)c1csc(-c2cccs2)n1	4.9	6.3	1858	1765	9.8	2010*
CC(C)CNS(=O)(=O)c1cc(C(=O)OCC(=O)c2ccc3c(c2)OCCO3)c(Cl)cc1Cl	-1.0	-1.9	2142	2107*	-2.9	1804
CN1C=CC=C/C1=C1\SC(=S)N(N)C1=O	15.0	3.2	2010	1494	6.8	1832
S=C(c1ccc(-c2cccc(Cl)c2)o1)N1CCCCC1	-10.3	8.3	2350*	1800	12.8	1774
Cc1sc(NC(=O)CSC2=NCCS2)nc1-c1ccccc1	-0.9	7.5	nt	nt	2.9	1486
CCOC(=O)c1ccc(NC(=O)CCc2nc(-c3ccc(Cl)cc3)no2)cc1	1.9	-12.3	nt	nt	0.6	1790
NS(=O)(=O)c1ccc(N/C=C\C(=O)c2ccc(F)cc2)cc1	-2.5	-1.9	1676	1596	-8.7	1546
COC(=O)Cc1c(C)c2ccc(OC(=O)c3ccccc3)cc2oc1=O	4.0	1.0	nt	nt	9.7	1583
COc1ccc(C(=O)CC(=O)C(=O)NCCc2cccc(C)c2)cc1	6.3	7.2	1744	1610	1.6	1625
O=c1c2cnn(-c3ccccc3)c2nc(-c2cccs2)n1-c1cccc(Cl)c1	2.6	10.7	1717	2389*	0.0	1669
CC(=O)N1CC(=O)N=C1SCC(=O)Nc1nc(-c2ccccc2)c(-c2ccccc2)s1	16.6	10.1	2356*	1929	17.9	1758
Cc1ccc(/C=C2\SC(N)=NC2=O)s1	9.7	6.8	2150	1453	24.0*	1747
CCOc1nc(-c2ccccc2)ccc1-c1noc(-c2ccncc2)n1	-3.5	2.1	1933	1406	0.3	1670
CSc1ccc(/C=C/C(=O)c2ccc(NC(=O)Cc3ccccc3)cc2)cc1	4.8	10.4	nt	nt	3.2	2038*
